12-LOX inh = ALOX12 (human) lipoxygenase inhibition; purified 12hLO, xylenol orange hydroperoxide absorbance; Potency, µM (doses to about 108 µM), without a hit: at the top dose activity change, negative = inhibition, actives largely listed as inhibitors; 580,000 compounds, 1.1% hits; note: % is set by controls: 0 for no effect and ±100 for the full control effect
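Hydroperoxide product was detected by ferrous iron/xylenol orange as the 573 to 405 nm absorbance ratio. Arachidonic acid at 40 uM (final) was turned over for 30 min at room temperature by 150 nM human 12hLO, pH 7.0 Hepes buffer, after 15 min compound preincubation.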
PLK1 PBD block = PLK1 (human) polo-box domain binding inhibition; AID 720504; P53350; Plk1 PBD binding of FITC phosphopeptide, fluorescence polarization; Potency, µM, for inactives: max response, negative = inhibition, actives largely listed as inhibitors; 360,000 compounds, 2.8% hits; note: series mostly up to about 57 µM; % is set by controls: 0 for no effect and ±100 for the full control effect; nearly all actives have a fitted effect of over 65% in size
HP1b binding inh = inhibitors of HP1-beta chromodomain binding to methylated histone tails; 390,000 compounds, 0.56% hits; AID 540317; P83916; Potency, µM (top dose mostly 114 µM), inactives show top-dose activity change, negative = inhibition, most hits filed as inhibitors; AlphaScreen HP1-beta / biotin-H3K9me3 peptide binding; note: nearly all actives have a fitted effect of over 70% in size
Target sequence (P83916 whole entry, looked up): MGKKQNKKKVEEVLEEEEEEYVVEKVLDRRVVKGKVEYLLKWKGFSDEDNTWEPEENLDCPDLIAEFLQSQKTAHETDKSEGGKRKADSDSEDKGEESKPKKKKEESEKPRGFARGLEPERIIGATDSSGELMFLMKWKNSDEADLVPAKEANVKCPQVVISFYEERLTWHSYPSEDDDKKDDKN
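AlphaScreen: HP1-beta (50 nM) preformed 30 min with biotin-H3(1-18)K9me3 peptide (50 nM) in PBS pH 7.4, 0.01% Tween-20. Compound added for 30 min at RT, then streptavidin donor/nickel chelate acceptor beads (10 ug/mL) for 30 min.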
JMJD2A Tudor = inhibitors of human JMJD2A Tudor domain; AlphaScreen JMJD2A-Tudor / H3K4me3 peptide binding; Potency, µM (titrated, usually from 114 µM), inactives show top-dose activity change, negative = inhibition, hits mostly inhibitors; 390,000 compounds, 4.4% hits; AID 504339; note: % is set by controls: 0 for no effect and ±100 for the full control effect; nearly all actives have a fitted effect of over 50% in size
G9a inh = G9a (human) methyltransferase inhibition; 350,000 compounds, 8.8% hits; AID 504332; Q96KQ7; G9a H3K9 monomethylation, AlphaScreen, 2 h; Potency, µM (series often up to 102 µM), for the others: at the highest dose activity, negative = inhibition, usual class: inhibitors; note: % is set by controls: 0 for no effect and ±100 for the full control effect; nearly all actives have a fitted effect of over 75% in size
Target sequence (Q96KQ7 913-1193 limits assumed): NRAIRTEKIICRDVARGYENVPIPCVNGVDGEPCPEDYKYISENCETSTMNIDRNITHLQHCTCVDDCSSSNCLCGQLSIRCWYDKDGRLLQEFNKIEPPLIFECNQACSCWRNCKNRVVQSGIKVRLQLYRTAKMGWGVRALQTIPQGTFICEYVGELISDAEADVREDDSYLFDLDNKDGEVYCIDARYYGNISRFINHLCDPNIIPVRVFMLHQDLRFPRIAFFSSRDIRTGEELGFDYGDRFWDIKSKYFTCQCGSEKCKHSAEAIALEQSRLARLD
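AlphaScreen read-out: biotin-H3K9 peptide (500 nM) methylation by 20 nM enzyme with 20 uM SAM, 2 h at room temperature after 15 min compound preincubation; anti-monomethyl H3K9 antibody plus donor/acceptor beads, 10 min dark.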
BAZ2B inh = BAZ2B (human) inhibition; Q9UIF8; Potency, µM (highest dose often 114 µM), inactives show top-dose activity change, negative = inhibition, actives largely listed as inhibitors; 360,000 compounds, 4.4% hits; AID 504333; AlphaScreen BAZ2B-H3K14Ac peptide displacement; note: % is set by controls: 0 for no effect and ±100 for the full control effect; nearly all actives have a fitted effect of over 60% in size
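Protein-peptide AlphaScreen: BAZ2B 50 nM, b-H3K14Ac 50 nM, 1x PBS pH 7.4 + 0.01% Tween-20. Preincubation 30 min RT; cpd 30 min RT (top 110 uM); beads 20 min RT, light-protected.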
Active calls of the source: *; ? = inconclusive; . = not tested or not shown; [ ] = remark or other dose. Compounds with a hit are over-represented: about 9% of the library has one in this group of screens. Calls come from the whole dose curve; as a rule, active = well fitted curve in the direction sought with a large enough effect; inconclusive = small, poorly fitted or top-dose-only effect, or another doubt; inactive = no such curve, though single readings can be large; an effect the other way counts as inactive or inconclusive. Potency is the fitted concentration of half-maximal effect.

SMILES	12-LOX inh	PLK1 PBD block	HP1b binding inh	JMJD2A Tudor	G9a inh	BAZ2B inh
C/C(=N/NC(=O)c1ccc(C)s1)c1cccnc1	?	-17%	24%	35µM*	?	-29%
CCOc1ccc(/C(C)=N/N2C(=O)C(CC(=O)Nc3ccc(OC)cc3[N+](=O)[O-])SC2=Nc2cccc(C)c2C)cc1 (stereo not drawn)	-11%	-12%	9%	-29%	35µM*	-38%
CC(=O)C1=C(O)C(=O)N(c2ccccn2)C1c1cccc(F)c1 (stereo not drawn)	?	-7%	29%	-11%	45µM*	?
COc1ccc(CNC(=O)Nc2ccccc2)cc1	4%	12µM*	-13%	-26%[11.4 µM]	.	6%
COc1ccc(-c2nnc(C(C)Nc3cccc(C(=O)NC4CC4)c3)o2)cc1 (stereo not drawn)	0%	-5%	21%	-11%	.	.
COc1cc(C2NC(=O)C(C#N)=C(Nc3cccc(C)c3)S2)ccc1O (stereo not drawn)	?	?	17%	-10%	45µM*	-29%
Cn1c(=O)[nH]c(=O)c2c1nc(Sc1ccccc1)n2Cc1ccc(Cl)cc1	22%	.	.	.	.	.
CC[n+]1c(/C=C/c2c[nH]c3ccccc23)ccc2cc(C)ccc21	?	95%	-19%	?	35µM*	?
COc1cccc(/C=C2\SC(=S)N(CCCC(=O)Nc3cccc(C(=O)O)c3)C2=O)c1	.	-2%	.	.	.	.
CCN(CC)[C@@H](C)CN1c2ccccc2Sc2ccccc21	.	.	.	.	8.9µM*	.
CCOC(=O)c1c(CN2CCN(C)CC2)oc2ccc(OC)cc12	?	-8%	19%	?	?	79µM*
O=C(Nc1nnc(SCC(=O)N2CCOCC2)s1)C1CC(=O)N(c2ccccc2)C1 (stereo not drawn)	-10%	-19%	45%	-5%	26%[59 µM]	-8%
Cc1cc(C)cc(OCC(=O)N/N=C/c2ccco2)c1	0%	-3%	17%	2%	-8%	-16%
O=C(COC(=O)c1ccc(-c2ccc([N+](=O)[O-])cc2)o1)NC(=O)NC12CC3CC(CC(C3)C1)C2	-8%	0%	?	?	?	?
CN(C)S(=O)(=O)c1cccc(NC(=O)COC(=O)/C=C/c2ccc3c(c2)OCO3)c1	8%	0%	23%	-13%	-1%	-21%
Cc1nnc(-c2ccccc2)c(=O)n1/N=C/c1c(O)ccc2ccccc12	433%	-1%	3%	56µM*	?	25µM*
C=CCn1c(SCC(=O)c2ccc(NS(=O)(=O)c3ccccc3)cc2)nnc1-c1cccs1	?	-26%	-1%	32µM*	?	-8%
O=C(NCc1ccccc1Cl)c1ccc2c(c1)NC(=O)C(CS(=O)(=O)Cc1ccc(F)cc1Cl)N2 (stereo not drawn)	?	.	-13%	-16%	?	-17%
C=CCOc1ccc(/C=C2\SC(=S)N(NS(=O)(=O)c3ccc(C)cc3)C2=O)cc1	?	27µM*	?	50µM*	15%[2.33 µM]	40µM*
CCN(CC)S(=O)(=O)c1ccc2oc(Nc3ccc(OC)cc3OC)nc2c1	-11%	-8%	18%	-17%	-7%	?
CN(C)CCSc1nnc2[nH]c3ccccc3c2n1	-24%	-20%	26%	-9%	1.4µM*	-4%
Cc1ccc(C(=O)COC(=O)C(C)N2C(=O)C3C4CCC(C4)C3C2=O)cc1C (stereo not drawn)	417%	-6%	27%	1%	.	6%
CNC(=S)N1N=C(c2ccc(Br)cc2)CC1c1ccc(N(C)C)cc1 (stereo not drawn)	-4%	7%	?	11µM*	7.9µM*	10µM*
Cc1cccnc1NC(=S)Nc1ccc(F)cc1F	16µM*	?	-12%	-8%	50µM*	?
COc1ccc(OCC(=O)N2CCC(Cc3nc(-c4ccc(F)cc4)no3)CC2)cc1	-5%	.	.	.	.	.
SMILES	12-LOX inh	PLK1 PBD block	HP1b binding inh	JMJD2A Tudor	G9a inh	BAZ2B inh
N#Cc1c(-c2cccnc2)c2c([nH]c1=S)CCCC2	?	12µM*	?	1.4µM*	0.71µM*	-6%
CCOc1ccc(OCCC(=O)NNC(=O)c2cc(OC)c(OC)c(OC)c2)cc1	1%	-5%	3%	-21%	79µM*	-21%
Cc1ccc2c(c1)CCCN2C(=O)Nc1ccc2c(c1)OCO2	0%	27µM*	-37%	56µM*	?	?
COc1ccccc1Nc1nnc(SCC(=O)N2CC(=O)Nc3ccccc32)s1	3%	-8%	19%	-18%	50µM*	-2%
CC[C@H]1OC(=O)[C@H](C)[C@@H](O[C@H]2C[C@@](C)(OC)[C@@H](O)[C@H](C)O2)[C@H](C)[C@@H](O[C@@H]2O[C@@H](C)C[C@H](N(C)C)[C@@H]2O)[C@](C)(O)C[C@@H](C)C(=O)[C@H](C)[C@@H](O)[C@]1(C)O	3%[57.4 µM]	.	.	.	.	.
CN(C)C(=O)N1CCN(c2nc(-c3ccccc3)cs2)CC1	?	-13%	2%	-24%	-12%	?
COc1ccc(OC)c(NC(=O)COC(=O)C2CCN(C(=O)c3ccc(Cl)cc3)CC2)c1	-7%	-7%	39%	-8%	?	-24%
COC(=O)c1nn(-c2ccccc2)c2nnc(Cc3ccc(C)cc3)c(=O)n12	0%	8%	39%	8%	10%[59 µM]	-4%
CCN(Cc1ccncc1)C(=S)NCc1ccccc1	41%	?	7%	-2%	50µM*	-2%
Cc1ccc(N2CC(C(=O)OCC(=O)c3c(N)n(CC(C)C)c(=O)n(C)c3=O)CC2=O)cc1 (stereo not drawn)	-1%	-12%	18%	-9%	10%[2.33 µM]	23%
CCN1C(=O)C2(CCN(S(=O)(=O)c3cc(Cl)ccc3OC)CC2)c2ccccc21	0%	.	.	.	.	.
COc1ccc(-c2nc3c(n2O)CCc2c-3no[n+]2[O-])cc1	2%	?	-4%	-11%[11.4 µM]	50µM*	-32%
Cc1ccc(C(=O)COC(=O)COc2ccccc2O)cc1C	165%	-9%	32%	-11%	.	.
COc1cc(=O)[nH]c(SC(C)C(=O)Nc2nc3c(s2)CCCC3)n1 (stereo not drawn)	?	0%	29%	8%	-24%	-4%
Cc1ccc(C(=O)NC2CCN(c3cnn(CC4CC4)c(=O)c3)CC2)s1	46%	.	.	.	.	.
CC(C)NC(=O)C1COC2(CCN(C(=O)c3cccc(F)c3)CC2)N1C(=O)c1ccccc1 (stereo not drawn)	48%	.	.	.	.	.
O=C(c1ccc(-c2ccccc2Cl)o1)N1CCC1	-16%	5%	13%	-11%	?	2%
CC(C)CCOC(=O)c1ccc(N(C)C)cc1	-1%[22.9 µM]	.	.	.	9%[12.7 µM]	.
O=C1C(=O)N(CCCn2ccnc2)C(c2ccc(Br)cc2)/C1=C(\O)c1ccc2c(c1)OCCO2 (stereo not drawn)	11%	-19%	17%	-25%	.	-12%

High-throughput results (PubChem BioAssay)
